# Pf growth 96h – P. falciparum growth inhibition at 96 hours; P. falciparum luciferase reporter growth, 96 h; Potency, µM (highest dose often 28.7 µM), for inactives: at the top dose activity change, negative = inhibition, actives largely listed as inhibitors; 320,000 compounds, 6.9% hits; AID 504834; note: potency is the fitted concentration of half-maximal effect; % is set by controls: 0 for no effect and ±100 for the full control effect
#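 Readout is luminescence from an integrated firefly luciferase in P. falciparum. Red cells, 2% hematocrit and 0.05% parasitemia final, were cultured with compound through two parasite generations (96 hours) at 37 C, 5% CO2.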
# HCMV inh – human cytomegalovirus inhibition | activity change, negative = inhibition, % at 57.5 µM | 410,000 compounds, 4.5% hits | AID 1259415 | HFF cells, HCMV-luciferase reporter, 72 h; stronger effect = lower value; in the data active = activity change below about -60%; inconclusive = no clear call, values can overlap the other calls; inactive = above about -39%; note: % is set by controls: 0 for no effect and ±100 for the full control effect
#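 Human foreskin fibroblasts infected with luciferase-reporter HCMV at MOI 1 PFU/cell, compounds at two doses. Luciferase measured 72 h post infection; normalized to buffer-only basal and Salinomycin (10uM) controls.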
# Shiga toxin inh – inhibitors of Shiga toxin in Vero cells. Vero cells, Shiga toxin protein synthesis inhibition reporter. inhibition, % at 38.7 µM. 290,000 compounds, 9.2% hits. AID 2315; in the data active = inhibition mostly above about 28%, no sharp cut-off; inactive = mostly below about 43%; note: 0% is about no effect
# Pf growth 48h – inhibits P. falciparum growth in the first generation, 48 h; AID 504832; Potency, µM (highest dose often 28.7 µM), inactives show at the highest dose activity change, negative = inhibition, hits mostly inhibitors; P. falciparum luciferase growth in erythrocytes, 48 h; 310,000 compounds, 5.9% hits; note: potency is the fitted concentration of half-maximal effect; % is set by controls: 0 for no effect and ±100 for the full control effect
#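 Firefly luciferase activity from engineered P. falciparum reports growth; inhibitors lower the luminescent signal. Cultures contained 2% hematocrit erythrocytes at 0.1% final parasitemia.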
# CHX counter – counter-screen for Shiga toxin inhibitors: cycloheximide protein synthesis inhibition; cell reporter, cycloheximide protein synthesis inhibition counterscreen; max response, %; 300,000 compounds, 12% hits; in the data active = max response mostly above about 13%, no sharp cut-off; inactive = mostly below about 14%; note: read at 38.3 µM for the half of the compounds with a filed dose; 0% is about no effect
# * = called active by the depositor; i = inactive; u = inconclusive; x = no result given. Most compounds without a hit are left out; they make up all but 20% or so of the library. Unless noted, calls come from the whole dose curve; as a rule, active = well fitted inhibition curve with a large enough effect; inconclusive = small, poorly fitted or top-dose-only effect, or another doubt; inactive = no such curve, though single readings can be large or run the other way.
SMILES,Pf growth 96h,HCMV inh,Shiga toxin inh,Pf growth 48h,CHX counter
O=C(COC(=O)C1CC(O)CN1S(=O)(=O)c1ccccc1[N+](=O)[O-])c1ccc[nH]1 (stereo not given),12%,-32,x,-2%,x
CCOc1ccc(/C=C2\CCC(C3CCCC3)C2=O)cc1OC (stereo not given),u,6,30,-4%,8
CCCCc1cc(=O)oc2cc(C)cc(OC(C)C(=O)NCC3CCC(C(=O)O)CC3)c12 (stereo not given),9.3µM*,7,-3,u,1
CC(=O)Nc1ccc(C(=O)N/C(=C/c2ccccc2)C(=O)Nc2cccc(C(=O)O)c2)cc1,20%,-28,1,3%,-3
O=S(=O)(c1ccccc1)N1CCC(n2nnc3cc(F)ccc32)CC1,x,-26,3,-13%,-1
CCCCn1nc(CC(=O)O)c2ccccc2c1=O,10µM*,26,-14,-3%,-7
Cc1ccc(S(=O)(=O)NCc2ccncc2)cc1C,u,-68*,19,-4%,14
Cc1n[nH]c(=O)nc1N/N=C/c1ccco1,-16%,-27,28*,u,11
CON(C)c1nc(OCC#N)nc(N(C)C)n1,30%,u,2,5%,-3
O[C@@H](CNC[C@H](O)c1ccccc1)c1ccccc1,9.3µM*,-22,-4,9.3µM*,2
COc1cccc(OC)c1C(=O)Nc1ccc2c(c1)Cc1ccccc1-2,-1%,21,10,8%,10
O=C(NCC(O)c1ccc([N+](=O)[O-])cc1)C1=COCCO1 (stereo not given),x,2,x,x,x
CCOc1ccc2[nH]c(=O)c(C(c3nnnn3Cc3ccco3)N3CCN(C)CC3)cc2c1 (stereo not given),u,-35,96*,u,29*
O=C(Nc1nc2ccccc2[nH]1)c1ccc(F)c(S(=O)(=O)N2CCOCC2)c1,92%,9,44*,71%,50*
Cc1ccc(S(=O)(=O)NCCC(=O)NNC(=O)c2ccccc2O)cc1C,8%,-14,x,-5%,x
CCCCCc1cc(=O)oc2c(C(CCN3CCCC(C)C3)c3ccc4c(c3)OCO4)c(OC)cc(OC)c12 (stereo not given),4.1µM*,u,-7,7.4µM*,-2
Cc1ccc(C)c(N2CCN(C(=O)c3cc4c(=O)oc5ccccc5c4s3)CC2)c1,x,-32,x,x,x
CS(=O)(=O)C1=NSC2=NC(=O)/C(=C\c3ccc(OC(=O)c4ccco4)c(Br)c3)C(=N)N21,u,13,-11,6%,4
Cc1cccc(CN2C(=O)c3ccccc3Sc3ccc(C(=O)NC4CCCCC4)cc32)c1,x,10,x,x,x
c1ccc(Nc2nc(N3CCCC3)nc(N3CCCC3)n2)cc1,12µM*,26,-3,x,-3
O=C(c1ccco1)N1CCN(C(=O)c2cc3sccc3n2Cc2ccccc2)CC1,-14%,-71*,-17,12µM*,-4
O=C1C(c2ccc(F)cc2)N(Cc2ccccc2Cl)C(=O)CN1C1CCCCC1 (stereo not given),x,-18,x,x,x
CSC(=S)N/N=C/c1ccc(N(C)C)cc1,u,-6,68*,54%,43*
CCCOc1ccc(C(=O)Nc2ccc(NC(=O)c3cccc(Cl)c3)cc2)cc1,x,5,x,x,x
c1ccc(-c2nccc(-c3ccco3)n2)nc1,u,u,42*,-24%,22
SMILES,Pf growth 96h,HCMV inh,Shiga toxin inh,Pf growth 48h,CHX counter
Cc1c(C(=O)N(C)c2cccc(C(F)(F)F)c2)sc2nc3n(c(=O)c12)CCCCC3,x,-76*,x,x,x
CC(=O)C1=C(C)N(Cc2ccccc2)C(=O)N[C@H]1c1cccc(C(F)(F)F)c1,u,-69*,-9,u,-2
COCCNC(=O)[C@H]1[C@H](CO)[C@H]2Cn3c(ccc(-c4ccc(F)cc4)c3=O)[C@@H]1N2C(=O)NC(C)C,x,3,x,x,x
CCOCCCNC(=S)N1CCCC(c2nc3ccc(C)cc3[nH]2)C1 (stereo not given),19%,-14,40,-1%,-4
COc1ccc(C(=O)NCc2ccco2)cc1S(=O)(=O)NC1CC1,-20%,13,x,-8%,x
CC(C)Cn1c(-c2ccc(S(=O)(=O)N3CCCC3)cc2)csc1=Nc1ccccc1,x,-37,x,x,x
CCCCNC(=O)CSc1nc2cc3c(cc2c(=O)n1CCCC(=O)NCc1ccc(OC)cc1)OCO3,x,-12,x,x,x
O=C(NC(=S)NCc1ccccc1)c1cccnc1,u,-13,2,21%,8
COc1ccc(-c2cc(=NCC(=O)O)c3ccccc3o2)cc1,120%,x,62*,128%,28*
c1ccc2c(c1)CC1CNCc3cccc(c31)S2 (stereo not given),10µM*,-6,-4,u,-1
COc1ccc(C2C(C(=O)OCC3CCCO3)=C(C)NC3=C2C(=O)CC(c2ccco2)C3)cc1O (stereo not given),10µM*,17,-17,u,-2
CCOC(=O)C1(Cc2cccc(OC)c2)CCN(Cc2ccccc2OC)CC1,20%,-62*,-11,11%,-3
COc1ccc2[nH]c(=O)c(CN(Cc3cccs3)C(=S)Nc3ccccc3)cc2c1,4.7µM*,x,13,u,-1
Oc1ccccc1-c1nc2c3ccccc3c3ccccc3c2[nH]1,u,18,36,9.3µM*,9
Cc1cccc(C)c1NC(=O)CN(C)CC(=O)Nc1ccccc1Oc1ccccc1,12µM*,-26,-17,u,12
CCc1cnc2c(c1SCC(=O)Nc1ccc(OC)c(OC)c1)c(=O)n(C)c(=O)n2C,x,-11,x,x,x
CC1CCC2(CC1)NC(=O)N(Cc1nc(-c3ccccc3)no1)C2=O (stereo not given),x,26,11,6%,6
O=C(Nc1ccccc1F)c1ccco1,-22%,-9,24,39%,8
Cc1ccc(OCCNC(=O)[C@H]2O[C@@H](n3cnc4c(N)ncnc43)[C@H](O)[C@@H]2O)cc1C,x,4,x,x,x
Cc1ccc(-c2nn3c(C)nnc3s2)cc1NC(=O)c1ccc(-c2ccc(Cl)cc2Cl)o1,x,-74*,-7,9%,-2
C/C(Cn1cnc([N+](=O)[O-])n1)=N\NC(=O)c1cccnc1,44%,6,25,-11%,14*
O=C(NC(=S)N1CCN(CCO)CC1)C12CC3CC(CC(C3)C1)C2,36%,-73*,-2,2%,21
O=C(NC12CC3CC(CC(C3)C1)C2)N1CCN(c2ncccn2)CC1,u,-34,13,-15%,-2
O=C(CCS(=O)(=O)c1cc(Br)cc2c1N(C(=O)C1CC1)CC2)NCc1ccccc1Cl,x,-5,x,x,x
Cc1ccc(NC(=O)[C@@H](CC(C)C)NC(=O)[C@@H]2Cc3ccccc3CN2)cc1,2%,x,61*,1%,28
CN(C)[C@H]1C(=O)C(C(N)=O)=C(O)[C@]2(O)C(=O)C3=C(O)c4c(O)cccc4[C@@](C)(O)[C@H]3C[C@@H]12,0.72µM*,x,x,5.7µM*,x
C[n+]1c(/C=C/c2ccc(O)cc2)ccc2ccccc21,2.3µM*,-19,64*,u,50*
O=S(=O)(NC1CCCC1)OCC(Cl)(Cl)Cl,33%,-63*,-5,16%,-2
O=C(c1ccco1)N1CCN(c2ncnc3c(-c4ccc(Cl)cc4)nsc23)CC1,-4%,x,101*,182%,48*
